# Assay outcomes from PubChem.
# S1P4 antag – antagonists of human S1P4 receptor. O95977. S1P4-expressing cells, antagonist mode, reporter read-out. inhibition, % at 4.98 µM. actives 0.26% (n = 220,000). AID 1510; in the data active = inhibition above about 29%
# S1P3 antag – S1P3 (human) receptor antagonism; AID 485; Q99500; actives 0.27% (n = 170,000); CHO S1P3 NFAT-BLA reporter, FRET fluorescence, antagonist mode; inhibition, % at 4.98 µM;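 active = inhibition above the plate cutoff, the mean inhibition of test wells on that plate plus 3 SD, cut at about 28% in these data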;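 note: cells challenged with S1P at its EC80 of 0.8 µM; blue over green emission ratio from cleaved BLA substrate after 4 h stimulation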
# S1P4 ag – activates the human S1P4 receptor. O95977. S1P4-expressing cell line, agonist reporter assay. activation, % at 4.98 µM. actives 0.35% (n = 220,000). AID 1509; in the data active = activation above about 11%
# GALR2 blocker – antagonists of human galanin receptor 2 (GALR2) | actives 0.39% (n = 140,000) | O43603 | inhibition, % at 4 µM | GALR2-expressing cells, antagonist mode | AID 828; in the data active = inhibition above about 27%;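 note: cells stimulated with galanin 1-16 at roughly its EC80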
# Target sequence (O43603 whole entry, looked up): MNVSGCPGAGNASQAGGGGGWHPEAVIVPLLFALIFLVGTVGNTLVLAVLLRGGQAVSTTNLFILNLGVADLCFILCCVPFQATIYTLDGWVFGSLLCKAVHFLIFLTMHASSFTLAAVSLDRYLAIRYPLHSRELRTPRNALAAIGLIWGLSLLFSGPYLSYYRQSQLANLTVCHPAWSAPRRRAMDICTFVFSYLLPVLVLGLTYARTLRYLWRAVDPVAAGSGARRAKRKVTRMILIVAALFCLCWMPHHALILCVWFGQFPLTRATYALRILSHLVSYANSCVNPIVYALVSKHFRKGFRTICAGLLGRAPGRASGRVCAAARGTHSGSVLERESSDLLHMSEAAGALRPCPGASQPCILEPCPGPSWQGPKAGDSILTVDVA
# GALR2 ag – activates the human galanin receptor 2; GALR2-expressing cells, agonist activation read-out; O43603; actives 0.48% (n = 140,000); activation, % (concentration not given with the values); AID 803; in the data active = activation above about 5%, passing the limit was not always enough
# S1P4 ag conf – confirmation of human S1P4 receptor agonists; actives 7% (n = 740); S1P4 agonist cell-based reporter assay; activation, % at 4.98 µM; shares compounds with S1P4 ag; AID 1523; in the data active = activation above about 12%
# S1P1 agonist – human S1P1 agonism as S1P4 agonist counter-screen; shares compounds with S1P4 ag; S1P1 agonist cell-based assay, activation; activation, % at 4.98 µM; actives 4% (n = 740); in the data active = activation above about 21%
# A number is an active result; - = inactive; . = no result given. Compounds with a hit are over-represented: about 1.3% of the library has one in this group of screens.
SMILES,S1P4 antag,S1P3 antag,S1P4 ag,GALR2 blocker,GALR2 ag,S1P4 ag conf,S1P1 agonist
CCOC(=O)C(C(=O)Nc1ccccc1)C1CCCCC1 (stereo not drawn),-,-,-,-,-,.,.
Cc1ccc(S(=O)(=O)N(C)C)cc1-n1c(SCC(=O)Nc2ccc(F)cc2)nc2ccccc2c1=O,-,-,11.0,-,-,-,-
CCOc1ccc(C(CC(=O)O)NC(=O)COc2ccccc2)cc1OC (stereo not drawn),-,-,44,.,.,-,-
Cc1ccc(/C=C/C(=O)NCc2ccc(S(N)(=O)=O)cc2)o1,-,-,12,.,.,-,-
CCOc1ccc(S(=O)(=O)NCc2ccccn2)cc1,-,.,-,-,-,.,.
O=C(CCN1C(=O)c2ccccc2C1=O)NC1=NCCS1,-,-,25,-,-,-,-
Cc1cccc(N=c2oc3cc(O)ccc3cc2C(N)=O)c1,-,-,48,-,66,-,-
O=C(N/N=C\c1ccc(O)c([N+](=O)[O-])c1)c1ccccc1-n1cccc1,-,-,16,-,-,-,-
COc1ccc(/C=N/NC(=O)c2ccc3nc[nH]c3c2)cc1OC,-,-,-,.,.,.,.
CCOC(=O)c1c(Cc2ccccc2)c[nH]c1C,-,-,-,.,.,.,.
CCc1ccc(N/C(SCc2ccccc2C)=C(/C#N)C(=O)NCc2ccco2)cc1,-,.,-,-,-,.,.
C/C(CC1CC(COCC(C)C)OC1=O)=N\NC(N)=S (stereo not drawn),-,-,13,-,-,-,-
c1ccc2c(c1)N1CCCN=C1N2CCN1CCCCC1,-,-,18,.,.,-,-
COc1ccccc1N=c1oc2cc(O)ccc2cc1C(N)=O,-,-,27,-,20,-,-
CN(CCc1ccccn1)C(=S)NC(=O)c1ccco1,-,-,-,.,.,.,.
O=C(Cn1cnc2c(oc3ccccc32)c1=O)N1CCCC1,-,-,-,.,.,.,.
CC(=O)Nc1ccc(S(=O)(=O)Oc2ccc(C(=S)N3CCCCC3)cc2)cc1,-,-,29,-,-,-,-
CC1=Nc2ccccc2/C1=C/c1c(N)n2c(S(=O)(=O)C(C)C)nsc2nc1=O,-,-,-,.,.,.,.
CC(C)CC(=O)NS(=O)(=O)c1ccc(NS(C)(=O)=O)cc1,-,-,17,.,.,-,-
O=C(O)Cn1c(SCCOc2ccccc2)nc2ccccc21,-,-,59,-,-,-,-
COC(=O)C1C(c2ccc(OC)cc2)C(C(=O)OC)S(=O)(=O)C(CCN2CCCCC2)S1(=O)=O (stereo not drawn),-,-,-,.,.,.,.
Cc1ccc(NC(=O)CSc2nnc(C3COc4ccccc4O3)o2)c(Cl)c1 (stereo not drawn),-,-,-,.,.,.,.
Cc1[nH]c2c(ccc3cccnc32)c1C,-,-,-,.,.,.,.
Cc1noc(C)c1-c1nnc(-c2ccc(OC(F)(F)F)cc2)o1,-,-,-,.,.,.,.
Cc1ccc(C2Nc3ccccc3-c3nc4ccccc4n32)o1 (stereo not drawn),-,.,12,-,-,-,-
SMILES,S1P4 antag,S1P3 antag,S1P4 ag,GALR2 blocker,GALR2 ag,S1P4 ag conf,S1P1 agonist
C=CCN(c1ccccc1)S(=O)(=O)c1cccc(C(=O)Nc2nc3ccccc3[nH]2)c1,-,-,22,-,-,-,-
O=C(Nc1cccc(CCc2ccccn2)c1)c1cc(F)c(F)cc1Cl,-,-,-,-,-,.,.
COc1ccc(C(=O)NCC(=O)OCC(=O)Nc2c(C)n(C)n(-c3ccccc3)c2=O)cc1,-,.,103.9,-,-,-,-
CCOC(=O)/C=c1\s/c(=C(\C#N)C(=O)OCC)n(-c2ccccc2)c1=O,-,.,160,-,-,-,-
Cn1c(N)c(C(=O)COC(=O)COc2ccccc2C#N)c(=O)n(C)c1=O,-,-,-,.,.,.,.
Cc1csc(NC(=O)CCc2c(C)nc3cc(-c4ccc(Cl)cc4)nn3c2C)n1,-,-,196,-,-,-,-
O=C(CN1CCCCCC1)Nc1cc(C(F)(F)F)ccc1Cl,-,-,-,.,.,.,.
Cc1c(Cl)c([N+](=O)[O-])nn1CC(=O)N1CCCC1,-,-,-,-,-,.,.
Cc1cc(C)c2sc(NNC(=O)C3COc4ccccc4O3)nc2c1 (stereo not drawn),-,-,21,-,-,-,-
CCOc1ccccc1CN1CCN(Cc2csc(C(C)=O)c2)CC1CCO (stereo not drawn),-,-,-,.,.,.,.
O=C(CCCC(=O)NCC1CCCO1)NCC1CCCO1 (stereo not drawn),-,-,39,-,-,-,-
c1ccc2c(c1)N1CCN=C1N2CCN1CCCCC1,-,-,-,-,-,.,.
COc1cccc(NC(=O)CN(c2cccc(C(F)(F)F)c2)S(C)(=O)=O)c1,-,-,12,-,-,-,-
Cc1ccc(C(=O)/C=C2/NC(=O)CS2)cc1,-,.,20,-,-,-,-
COCCCNC(=O)c1ccc(Cn2c(=O)c3ccccc3n(Cc3ccccc3C#N)c2=O)cc1,-,.,58,-,-,-,-
O=C(N[C@@H](Cc1ccccc1)C(=O)OCc1ccccc1)c1nc[nH]c1C(=O)NCc1ccccc1,-,-,20.1,.,.,31.9,-
Cn1cc(C2CC(c3ccccc3)=NN2C(=O)c2ccccc2)c2ccccc21 (stereo not drawn),-,-,13,-,-,-,-
Cc1ccc(CC(=O)Nc2cc([N+](=O)[O-])ccc2F)cc1,-,-,-,.,.,.,.
COc1ccc(-n2c(N)c(C(=O)NCc3ccco3)c3nc4ccccc4nc32)cc1,-,.,-,-,-,.,.
Cc1ccccc1NC(=O)CSc1nc2cc3c(cc2cc1C)CCC3,-,.,-,-,-,.,.
Cc1ccc2nc(-c3ccc(NS(=O)(=O)c4ccc(F)c(F)c4)cc3)sc2c1,-,-,29.9,-,-,-,-
O=C1CS/C(=C/C(=O)c2cccc(Cl)c2)N1,-,-,-,.,.,.,.
O=C(/C=C/c1ccc(F)cc1)N1CCN(c2ccccn2)CC1,-,-,16,-,-,-,-
CCc1nc(N)c(C#N)c(-c2cccc3ccccc23)c1C,-,.,16.3,-,-,-,-
CCOc1ccc(C(=O)NC(=S)NCc2cccnc2)cc1[N+](=O)[O-],-,-,-,-,-,.,.
O=C(CCC(=O)Nc1nnc(C2CCCCC2)s1)NCc1ccccc1,-,-,-,.,.,.,.
Cc1ccc(OCC(=O)N/N=C/c2ccc3c(c2)OCO3)cc1C,-,-,12,.,.,-,-
OC1(c2ccccc2)c2ccccc2-c2ncccc21 (stereo not drawn),-,-,-,.,.,.,.
COc1ccc(C(=O)COc2ccccc2C#N)cc1,-,-,-,.,.,.,.
